Measurements taken from PubChem BioAssay (Tox21).
Where “and” joins values, the source holds several entries; their conditions need not be identical. Equal entries are not always repeated. Records with an inconclusive call do not appear. Where a call stands in place of a potency, no number is given. Some compounds were tested as several samples or in several runs, with calls that do not always agree. Calls of active or inactive are those of the source. Unless noted, calls follow the shape of the dose curve; as a rule, active = well fitted curve in the direction sought with a large enough effect in the repeat runs; inconclusive = weak or mixed curves; inactive = no such curve, though single readings can be large; an effect the other way counts as inactive or inconclusive.

Key:
[1] = qHTS assay to identify small molecule antagonists of the estrogen receptor alpha (ER-alpha) signaling pathway using the BG1 cell line in the presence of 0.1 nM 17-beta-estradiol - cell viability counter screen (AID 1259241); also: nearly all actives have a fitted effect of over 40% in size; also: potency is read from the fitted curve at half-maximal effect
Procedure, shortened: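 The cell line endogenously expresses full-length ER-alpha and carries four EREs driving luciferase. Cells are cultured 5 days hormone-free, treated 22 hr with compounds and 0.1 nM estradiol, then viability is read by fluorescence.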

[2] = qHTS assay to identify small molecule antagonists of the androgen receptor (AR) signaling pathway using the MDA cell line in the presence of 0.5 nM R1881 - cell viability counter screen (AID 1259242); also: nearly all actives have a fitted effect of over 45% in size
Procedure, shortened: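 Live-cell protease fluorescence, CellTiter-Fluor, 30 min at 37C. Cells: MDA-kb2, 3,000/well, preincubated 5 hr. Compounds plus 0.5 nM R1881 final, 16 hr, 37C, 0% CO2.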

[3] = biological target: Estrogen receptor (Homo sapiens) (UniProt P03372); assay: qHTS assay to identify small molecule antagonists of the estrogen receptor alpha (ER-alpha) signaling pathway using the BG1 cell line in the presence of 0.1 nM 17-beta-estradiol (AID 1259244); also: nearly all actives have a fitted effect of over 50% in size; also: potency is read from the fitted curve at half-maximal effect
Procedure, shortened: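 Luminescence after ONE-Glo (30 min, room temperature) measured ERE-luciferase activity in VM7Luc4E2 cells treated 22 h with compound and 0.1 nM final 17beta-estradiol as stimulator.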

[4] = qHTS assay to identify small molecule HDAC inhibitors (AID 1259364); also: potency is read from the fitted curve at half-maximal effect;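 also: wild-type HCT-116 cells with endogenous class I/II HDAC activity; nearly all actives have a fitted effect of over 45% in size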; as to activity change, negative = inhibition: top concentration of the series differs between compounds
Procedure, shortened: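 HCT-116 (wild type), 1,500 cells/well, overnight; compound 2 hr 37C 5% CO2; HDAC-Glo I/II reagent 30 min RT; luminescence readout.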

[5] = qHTS assay to identify small molecule HDAC inhibitors - cell viability counter screen (AID 1259365); also: series mostly up to about 92 µM; nearly all actives have a fitted effect of over 50% in size
Procedure, shortened: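 Viability readout: CellTiter-Glo luminescence. Wild-type HCT-116 cells, 2hr compound treatment following overnight attachment at 37 C.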

[6] = qHTS assay to identify small molecule agonists of the sonic hedgehog signaling (Shh) pathway - cell viability counter screen (AID 1259366); also: nearly all actives have a fitted effect of over 50% in size; also: potency is read from the fitted curve at half-maximal effect
Procedure, shortened: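 Viability measured fluorometrically (CellTiter-Fluor, 1hr, 37C) in 3T3 Gli1-Luc reporter cells after 23hr compound exposure within a 24hr incubation at 37C/5% CO2.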

[7] = qHTS assay to identify small molecule antagonists of the sonic hedgehog signaling (Shh) pathway - cell viability counter screen (AID 1259367); also: nearly all actives have a fitted effect of over 55% in size; also: potency is read from the fitted curve at half-maximal effect
Procedure, shortened: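 Tox21 library chemicals were tested on a Gli1-Luc NIH/3T3 clone (2,000 cells/well) stimulated by conditioned medium; viability was quantified as fluorescence from CellTiter-Fluor reagent added at 23 hr.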

[8] = qHTS assay to identify small molecule agonists of the sonic hedgehog signaling (Shh) pathway (AID 1259368; calls by dose curve;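 also: NIH/3T3-derived 3T3Gli1-Luc cells carrying a stable Gli1-driven firefly luciferase reporter; series mostly up to about 92 µM; nearly all actives have a fitted effect of over 15% in size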)
Procedure, shortened: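 Read-out: firefly luciferase luminescence from a Gli1 response element reporter stably integrated in NIH/3T3-derived 3T3Gli1-Luc cells, measured 30 min at room temperature after reagent addition. Compound exposure lasted 24 hr at 37 C, 5% CO2.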

[9] = qHTS assay to identify small molecule phospholipidosis (PLD) inducers (AID 1259344; active = well fitted curve in the direction sought with a large enough effect; an effect the other way counts as inactive or inconclusive)
Procedure, shortened: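 Image-based: LipidTOX Red pit count/intensity per well and per cell; HepG2, 24 h compound at 37 C, PFA fixation, Hoechst counterstain.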

Sequence of Estrogen receptor (Homo sapiens) (P03372 whole entry, looked up): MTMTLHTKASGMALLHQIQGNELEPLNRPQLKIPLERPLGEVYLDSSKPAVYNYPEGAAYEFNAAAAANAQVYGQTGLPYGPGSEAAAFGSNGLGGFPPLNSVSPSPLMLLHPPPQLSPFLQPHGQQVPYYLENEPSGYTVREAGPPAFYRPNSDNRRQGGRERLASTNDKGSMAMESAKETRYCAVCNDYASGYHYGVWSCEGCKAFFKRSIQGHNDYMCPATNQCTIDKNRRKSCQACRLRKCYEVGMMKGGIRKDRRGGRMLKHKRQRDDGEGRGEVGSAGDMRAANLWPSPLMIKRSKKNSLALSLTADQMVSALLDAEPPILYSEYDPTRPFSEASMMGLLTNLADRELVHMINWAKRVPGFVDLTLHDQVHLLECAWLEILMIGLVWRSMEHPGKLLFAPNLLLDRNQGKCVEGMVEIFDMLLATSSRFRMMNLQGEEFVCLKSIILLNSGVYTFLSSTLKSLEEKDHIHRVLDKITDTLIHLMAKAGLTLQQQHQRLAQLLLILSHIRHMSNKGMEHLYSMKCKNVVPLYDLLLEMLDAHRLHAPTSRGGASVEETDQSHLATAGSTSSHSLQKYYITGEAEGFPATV

c1ccc2c(c1)-c1cccc3c1c-2cc1ccccc13
Potency [1]: inactive | Potency [2]: inactive | Potency [3]: inactive | Potency [4]: inactive | Potency [5]: inactive | Potency [6]: inactive | Potency [7]: inactive | Potency [8]: inactive

O=C1Nc2ccccc2C1(c1ccc(O)cc1)c1ccc(O)cc1
Potency [1]: 0.298 µM (active) | Potency [2]: inactive | Potency [3]: 486 nM (active) and 237 nM (active) | Potency [4]: inactive | Potency [5]: inactive | Potency [6]: 27.3 µM (active) and 9.44 µM (active) | Potency [7]: 48.6 µM (active) | Potency [8]: inactive

c1cnc2cc3c(cc2n1)C1CNCC3C1
Potency [1]: inactive | Potency [2]: inactive | Potency [3]: inactive | Potency [9]: inactive | Potency [4]: inactive | Potency [5]: inactive | Potency [6]: inactive | Potency [7]: inactive | Potency [8]: inactive

CCCCCCCCCCCCCCCCCl
activity change, negative = cytotoxicity [1]: 9.43% [at 19 µM] (inactive) | viability change, negative = cytotoxic [2]: -2.37% [at 19 µM] (inactive) | activity change, negative = inhibition [3]: 26.4% [at 19 µM] (inactive) | activity change, negative = inhibition [4]: 11.8% [at 19 µM] (inactive) | activity change, negative = cytotoxicity [5]: -13.9% [at 19 µM] (inactive) | viability change, negative = cytotoxic [6]: 0.0419% [at 19 µM] (inactive) | viability change, negative = cytotoxic [7]: -3.23% [at 19 µM] (inactive) | activity change [8]: -1.24% [at 18.9 µM, stronger effect = higher value] (inactive)

C1COC(NC(C2CC2)C2CC2)=N1
Potency [1]: inactive | Potency [2]: inactive | Potency [3]: inactive | Potency [9]: inactive | Potency [4]: inactive | Potency [5]: inactive | Potency [6]: inactive | Potency [7]: inactive | Potency [8]: inactive

CC(=O)OCCOCCOCCOC(C)=O
Potency [1]: inactive | Potency [2]: inactive | Potency [3]: inactive | Potency [4]: inactive | Potency [5]: inactive | Potency [6]: inactive | Potency [7]: inactive | Potency [8]: inactive

[Cl][In]([Cl])[Cl]
Potency [1]: inactive | Potency [2]: inactive | Potency [3]: inactive | Potency [9]: inactive | Potency [4]: inactive | Potency [5]: inactive | Potency [7]: inactive | Potency [8]: inactive

c1cc(C(c2ccc(OCC3CO3)cc2)C(c2ccc(OCC3CO3)cc2)c2ccc(OCC3CO3)cc2)ccc1OCC1CO1 (centres undefined)
Potency [1]: inactive | Potency [2]: inactive | Potency [3]: inactive | Potency [4]: inactive | Potency [5]: inactive | Potency [6]: inactive | Potency [7]: inactive | Potency [8]: inactive

Nc1nc2ccccc2[nH]1
Potency [1]: inactive | Potency [2]: inactive | Potency [3]: inactive | Potency [4]: inactive | Potency [5]: inactive | Potency [6]: inactive | Potency [7]: inactive | Potency [8]: inactive

CCN1CCCC1CNC(=O)c1cc(S(=O)(=O)CC)c(N)cc1OC (centres undefined)
Potency [1]: inactive | Potency [2]: inactive | Potency [3]: inactive | PLD induction [9]: -3.27% [at 7.66 µM] (inactive) | Potency [4]: inactive | Potency [5]: inactive | Potency [6]: inactive | Potency [7]: inactive | Potency [8]: inactive

O=C(Nc1ccccc1SSc1ccccc1NC(=O)c1ccccc1)c1ccccc1
Potency [1]: inactive | Potency [2]: inactive | Potency [3]: 27.4 µM (active) and inactive | Potency [4]: 27.4 µM (active) and 19.3 µM (active) | Potency [5]: inactive | Potency [6]: 13.8 µM (active) and 13.7 µM (active) | Potency [7]: 13.8 µM (active) and 12.2 µM (active) | Potency [8]: inactive

CC[C@@H](N)CO
Potency [1]: inactive | Potency [2]: inactive | Potency [3]: inactive | Potency [4]: inactive | Potency [5]: inactive | Potency [6]: inactive | Potency [7]: inactive | Potency [8]: inactive

O=C(O)CP(=O)(O)O
Potency [1]: inactive | Potency [2]: inactive | Potency [3]: inactive | Potency [9]: inactive | Potency [4]: inactive | Potency [5]: inactive | Potency [6]: inactive | Potency [7]: inactive | Potency [8]: inactive

Cc1scc2c1N(C(=O)CN1CCN(C)CC1)c1ccccc1NC2=O
Potency [1]: inactive | Potency [2]: inactive | Potency [3]: inactive | Potency [9]: inactive | Potency [4]: inactive | Potency [5]: inactive | Potency [6]: inactive | Potency [7]: inactive | Potency [8]: inactive

C=CS(=O)(=O)O
Potency [1]: inactive | Potency [2]: inactive | Potency [3]: inactive | Potency [9]: inactive | Potency [4]: inactive | Potency [5]: inactive | Potency [6]: inactive | Potency [7]: inactive | Potency [8]: inactive

CC(=O)N[C@@H](CS)C(=O)O
Potency [1]: inactive | Potency [2]: inactive | Potency [3]: inactive | Potency [9]: inactive | Potency [4]: inactive | Potency [5]: inactive | Potency [6]: inactive | Potency [7]: inactive | Potency [8]: inactive

CC(=O)CC(C)=O
Potency [1]: inactive | Potency [2]: inactive | Potency [3]: inactive | Potency [4]: inactive | Potency [5]: inactive | Potency [6]: inactive | Potency [7]: inactive | Potency [8]: inactive

O=C(Oc1ccccc1)c1ccccc1O
Potency [1]: inactive | Potency [2]: inactive | Potency [3]: inactive | Potency [9]: inactive | Potency [5]: inactive | Potency [6]: inactive | Potency [7]: inactive | Potency [8]: inactive

CC(C(O)c1ccc(O)cc1)N1CCC(Cc2ccccc2)CC1 (centres undefined)
Potency [1]: inactive | Potency [2]: inactive | Potency [3]: inactive | Potency [4]: inactive | Potency [5]: inactive | Potency [6]: inactive | Potency [7]: inactive | Potency [8]: inactive

CC(C)(c1ccccc1)c1ccc(Nc2ccc(C(C)(C)c3ccccc3)cc2)cc1
Potency [1]: inactive | Potency [2]: inactive | Potency [3]: inactive | Potency [4]: inactive | Potency [5]: inactive | Potency [6]: inactive | Potency [7]: inactive | Potency [8]: inactive

O=C(OCc1ccccc1)c1ccc(O)cc1
Potency [1]: inactive | Potency [2]: inactive | Potency [3]: inactive | Potency [9]: inactive | Potency [4]: 12.2 µM (active) and 11.9 µM (active) | Potency [5]: inactive | Potency [6]: inactive | Potency [7]: 68.6 µM (active) and inactive | Potency [8]: inactive

C=C(C)C1CC=C(C)C(OC(C)=O)C1 (centres undefined)
Potency [1]: inactive | Potency [2]: inactive | Potency [3]: inactive | Potency [4]: inactive | Potency [5]: inactive | Potency [6]: inactive | Potency [7]: inactive | Potency [8]: inactive
